Laboratory results taken from article PMC7862700, “An all-to-all approach to the identification of sequence-specific readers for epigenetic DNA modifications on cytosine”.

What was measured:
Assay in all cases: DAPPL (digital affinity profiling via proximity ligation, sequencing); 10 mM Tris-HCl pH 7.5, 50 mM NaCl, 1 mM DTT, 4% glycerol, room temperature, 30 min; GST-TFs on glutathione beads, 16-mer random dsDNA library, 0.1% formaldehyde crosslink after washing; high values mean tight binding
Settings in all cases: protein: recombinant; tags: N-terminal GST; dsDNA, one strand shown
[1] = molecular target: ETV5 (Homo sapiens, UniProt P41161 1-510)
Summary of the method: (§1)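 Yeast served to express human transcription factors as GST fusions, which were then captured on glutathione beads and labelled with DNA barcodes. Pooled with a tag-only sample, they were incubated with 200 nmole of a 16-mer random double-stranded DNA library for 30 min at room temperature in Tris/NaCl/DTT/glycerol buffer, washed, crosslinked with 0.1% formaldehyde, ligated by proximity, amplified by PCR and sequenced. Dividing each hexamer's read frequency for a factor by its frequency for the tag-only sample gives the binding signal.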

[2] = molecular target: T1, SPIC (Homo sapiens, UniProt Q8N5J4 1-248)
T1 sequence: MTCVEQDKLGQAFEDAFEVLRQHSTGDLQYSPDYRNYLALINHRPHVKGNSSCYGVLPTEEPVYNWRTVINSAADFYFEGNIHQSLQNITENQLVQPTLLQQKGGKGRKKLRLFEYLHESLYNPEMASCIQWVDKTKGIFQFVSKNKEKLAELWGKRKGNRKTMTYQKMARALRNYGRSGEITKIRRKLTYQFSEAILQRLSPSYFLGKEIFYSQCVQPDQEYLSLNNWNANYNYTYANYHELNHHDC
Summary of the method: as §1

[3] = molecular target: ELF4 (Homo sapiens, UniProt Q99607 1-663)
Summary of the method: as §1

[4] = molecular target: T2, ELK4 (Homo sapiens, UniProt P28324-2 1-405)
T2 sequence: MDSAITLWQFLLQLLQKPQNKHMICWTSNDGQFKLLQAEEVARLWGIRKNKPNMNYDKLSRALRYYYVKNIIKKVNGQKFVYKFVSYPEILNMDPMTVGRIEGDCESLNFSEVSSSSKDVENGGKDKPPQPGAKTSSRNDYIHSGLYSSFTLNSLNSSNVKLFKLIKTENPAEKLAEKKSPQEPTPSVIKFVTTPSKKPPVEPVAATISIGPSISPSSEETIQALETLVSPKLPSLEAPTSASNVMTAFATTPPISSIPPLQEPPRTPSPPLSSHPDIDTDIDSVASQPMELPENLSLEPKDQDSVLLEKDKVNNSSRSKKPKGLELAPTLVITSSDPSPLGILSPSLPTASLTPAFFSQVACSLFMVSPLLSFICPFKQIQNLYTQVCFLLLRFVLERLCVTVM
Summary of the method: as §1

[5] = molecular target: T3, ETV2 (Homo sapiens, UniProt O00321 1-342)
T3 sequence: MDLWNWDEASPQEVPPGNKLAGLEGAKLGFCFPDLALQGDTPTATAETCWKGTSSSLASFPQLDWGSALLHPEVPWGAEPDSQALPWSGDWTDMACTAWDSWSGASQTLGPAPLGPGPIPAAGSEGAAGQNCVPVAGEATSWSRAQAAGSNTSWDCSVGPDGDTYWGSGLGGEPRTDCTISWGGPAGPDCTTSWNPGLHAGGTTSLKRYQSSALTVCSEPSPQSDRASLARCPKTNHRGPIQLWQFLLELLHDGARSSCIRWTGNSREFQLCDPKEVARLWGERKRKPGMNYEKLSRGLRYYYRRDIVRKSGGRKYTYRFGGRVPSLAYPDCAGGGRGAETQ
Summary of the method: as §1

[6] = molecular target: T4, ELF3 (Homo sapiens, UniProt P78545 1-371)
T4 sequence: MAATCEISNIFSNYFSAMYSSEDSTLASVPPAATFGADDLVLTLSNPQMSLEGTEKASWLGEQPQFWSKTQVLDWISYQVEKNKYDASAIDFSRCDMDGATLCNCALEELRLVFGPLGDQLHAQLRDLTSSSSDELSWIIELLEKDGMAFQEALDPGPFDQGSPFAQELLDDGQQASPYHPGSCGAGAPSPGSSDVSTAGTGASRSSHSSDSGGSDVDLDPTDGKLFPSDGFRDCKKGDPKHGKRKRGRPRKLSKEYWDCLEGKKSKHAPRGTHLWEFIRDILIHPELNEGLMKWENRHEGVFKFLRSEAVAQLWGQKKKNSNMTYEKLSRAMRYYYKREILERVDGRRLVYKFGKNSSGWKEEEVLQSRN
Summary of the method: as §1

[7] = molecular target: ETV1 (Homo sapiens, UniProt P50549 1-477)
Summary of the method: as §1

[8] = molecular target: T5, ERF (Homo sapiens, UniProt P50548 1-548)
T5 sequence: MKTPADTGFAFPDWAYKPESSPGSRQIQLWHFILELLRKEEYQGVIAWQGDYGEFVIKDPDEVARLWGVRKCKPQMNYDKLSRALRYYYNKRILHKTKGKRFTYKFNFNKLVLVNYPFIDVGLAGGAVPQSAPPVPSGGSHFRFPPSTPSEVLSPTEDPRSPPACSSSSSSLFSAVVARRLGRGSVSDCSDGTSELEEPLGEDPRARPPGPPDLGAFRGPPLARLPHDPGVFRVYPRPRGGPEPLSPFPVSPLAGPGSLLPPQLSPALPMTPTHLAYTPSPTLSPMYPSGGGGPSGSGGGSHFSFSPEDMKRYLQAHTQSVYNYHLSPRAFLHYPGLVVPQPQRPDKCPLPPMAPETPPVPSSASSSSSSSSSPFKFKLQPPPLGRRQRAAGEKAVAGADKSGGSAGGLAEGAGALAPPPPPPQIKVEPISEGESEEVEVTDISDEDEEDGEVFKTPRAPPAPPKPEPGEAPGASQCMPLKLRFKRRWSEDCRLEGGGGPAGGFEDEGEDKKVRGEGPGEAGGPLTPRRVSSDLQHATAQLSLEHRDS
Summary of the method: as §1

[9] = molecular target: T6, ETV3L (Homo sapiens, UniProt Q6ZN32 1-361)
T6 sequence: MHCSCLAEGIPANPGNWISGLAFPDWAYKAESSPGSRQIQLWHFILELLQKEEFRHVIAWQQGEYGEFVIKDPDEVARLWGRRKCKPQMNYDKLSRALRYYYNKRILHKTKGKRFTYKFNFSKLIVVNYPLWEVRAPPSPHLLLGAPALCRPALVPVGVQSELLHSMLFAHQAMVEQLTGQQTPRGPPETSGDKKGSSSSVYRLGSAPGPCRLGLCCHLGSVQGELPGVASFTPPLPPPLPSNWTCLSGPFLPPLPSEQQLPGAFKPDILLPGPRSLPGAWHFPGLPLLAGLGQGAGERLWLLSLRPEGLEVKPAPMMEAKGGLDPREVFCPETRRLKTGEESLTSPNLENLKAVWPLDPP
Summary of the method: as §1

[10] = molecular target: T7, ETS2 (Homo sapiens, UniProt P15036 1-469)
T7 sequence: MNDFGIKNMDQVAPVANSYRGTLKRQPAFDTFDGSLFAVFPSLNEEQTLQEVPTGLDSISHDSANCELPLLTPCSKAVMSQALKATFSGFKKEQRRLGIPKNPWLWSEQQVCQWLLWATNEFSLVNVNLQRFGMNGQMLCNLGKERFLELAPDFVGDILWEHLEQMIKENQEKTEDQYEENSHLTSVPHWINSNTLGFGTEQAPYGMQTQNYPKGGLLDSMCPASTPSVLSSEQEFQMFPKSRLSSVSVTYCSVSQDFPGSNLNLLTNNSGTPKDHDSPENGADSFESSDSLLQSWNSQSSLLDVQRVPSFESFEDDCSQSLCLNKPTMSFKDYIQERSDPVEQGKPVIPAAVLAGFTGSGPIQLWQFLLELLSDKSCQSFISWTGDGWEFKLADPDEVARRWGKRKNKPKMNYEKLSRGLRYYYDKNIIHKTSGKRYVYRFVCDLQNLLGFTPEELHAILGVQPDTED
Summary of the method: as §1

[11] = molecular target: T8, SPDEF (Homo sapiens, UniProt O95238 1-335)
T8 sequence: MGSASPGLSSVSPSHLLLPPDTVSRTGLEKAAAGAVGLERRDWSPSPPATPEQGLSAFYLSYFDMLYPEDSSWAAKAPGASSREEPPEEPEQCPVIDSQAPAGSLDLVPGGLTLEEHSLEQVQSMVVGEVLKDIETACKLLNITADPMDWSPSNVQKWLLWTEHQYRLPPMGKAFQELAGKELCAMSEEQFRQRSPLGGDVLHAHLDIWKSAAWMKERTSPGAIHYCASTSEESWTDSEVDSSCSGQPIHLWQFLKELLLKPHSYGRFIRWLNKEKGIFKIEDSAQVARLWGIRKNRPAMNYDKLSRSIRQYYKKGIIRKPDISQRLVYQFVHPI
Summary of the method: as §1

[12] = molecular target: T9, ELF5 (Homo sapiens, UniProt Q9UKW6-2 1-255)
T9 sequence: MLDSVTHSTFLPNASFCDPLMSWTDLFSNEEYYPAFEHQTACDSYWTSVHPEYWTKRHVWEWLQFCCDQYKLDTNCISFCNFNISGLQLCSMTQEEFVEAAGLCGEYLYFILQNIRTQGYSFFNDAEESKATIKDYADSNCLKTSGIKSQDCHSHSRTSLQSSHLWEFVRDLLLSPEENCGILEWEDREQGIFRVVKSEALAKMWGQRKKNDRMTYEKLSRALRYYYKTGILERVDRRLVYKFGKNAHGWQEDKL
Summary of the method: as §1

[13] = molecular target: T10, ETV3 (Homo sapiens, UniProt P41162-2 1-143)
T10 sequence: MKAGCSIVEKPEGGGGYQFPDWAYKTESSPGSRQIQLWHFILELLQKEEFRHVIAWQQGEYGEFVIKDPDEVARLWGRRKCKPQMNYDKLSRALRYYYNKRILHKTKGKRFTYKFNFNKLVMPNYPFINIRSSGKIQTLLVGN
Summary of the method: as §1

[14] = molecular target: ETV6 (Homo sapiens, UniProt P41212 1-452)
Summary of the method: as §1

[15] = molecular target: T11, FEV (Homo sapiens, UniProt Q99581 1-238)
T11 sequence: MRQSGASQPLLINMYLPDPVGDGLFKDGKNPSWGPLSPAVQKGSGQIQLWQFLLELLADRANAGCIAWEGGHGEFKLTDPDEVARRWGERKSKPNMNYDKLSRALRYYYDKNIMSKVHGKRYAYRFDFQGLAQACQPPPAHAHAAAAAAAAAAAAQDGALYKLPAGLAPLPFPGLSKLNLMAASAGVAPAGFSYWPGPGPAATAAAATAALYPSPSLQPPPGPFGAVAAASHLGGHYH
Summary of the method: as §1

Chain of ELF4 (Q99607 whole entry): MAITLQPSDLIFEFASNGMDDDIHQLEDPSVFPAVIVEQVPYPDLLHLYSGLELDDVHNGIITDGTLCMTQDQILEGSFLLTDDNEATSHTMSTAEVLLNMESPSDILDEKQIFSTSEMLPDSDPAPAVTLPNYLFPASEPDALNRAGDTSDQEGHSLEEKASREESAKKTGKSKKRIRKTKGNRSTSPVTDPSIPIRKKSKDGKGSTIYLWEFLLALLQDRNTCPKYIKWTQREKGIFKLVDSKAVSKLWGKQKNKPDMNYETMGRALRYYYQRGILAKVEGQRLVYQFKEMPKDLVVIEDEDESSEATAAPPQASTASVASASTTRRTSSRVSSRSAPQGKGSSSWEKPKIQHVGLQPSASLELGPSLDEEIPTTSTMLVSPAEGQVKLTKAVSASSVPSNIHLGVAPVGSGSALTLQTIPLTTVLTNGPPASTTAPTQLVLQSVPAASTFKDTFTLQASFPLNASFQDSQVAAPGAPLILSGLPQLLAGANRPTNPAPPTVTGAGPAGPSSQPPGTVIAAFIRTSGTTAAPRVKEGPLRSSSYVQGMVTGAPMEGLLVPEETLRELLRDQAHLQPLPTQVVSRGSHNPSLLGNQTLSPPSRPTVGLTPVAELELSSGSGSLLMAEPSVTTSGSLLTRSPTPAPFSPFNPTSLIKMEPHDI
Chain of ETV5 (P41161 whole entry, the tested form may be a part): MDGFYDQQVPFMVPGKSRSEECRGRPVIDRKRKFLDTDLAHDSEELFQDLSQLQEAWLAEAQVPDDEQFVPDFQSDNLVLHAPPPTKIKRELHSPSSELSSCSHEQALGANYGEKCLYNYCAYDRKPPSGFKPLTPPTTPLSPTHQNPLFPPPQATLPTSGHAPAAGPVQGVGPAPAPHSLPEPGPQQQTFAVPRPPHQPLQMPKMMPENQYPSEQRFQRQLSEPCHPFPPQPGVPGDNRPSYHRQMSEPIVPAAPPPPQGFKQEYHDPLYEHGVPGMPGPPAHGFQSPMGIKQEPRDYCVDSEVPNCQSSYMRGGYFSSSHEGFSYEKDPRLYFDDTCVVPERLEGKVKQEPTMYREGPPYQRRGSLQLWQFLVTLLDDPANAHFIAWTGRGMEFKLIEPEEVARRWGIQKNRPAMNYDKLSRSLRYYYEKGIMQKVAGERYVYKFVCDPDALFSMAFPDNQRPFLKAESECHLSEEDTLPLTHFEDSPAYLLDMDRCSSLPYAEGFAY
Chain of ETV1 (P50549 whole entry): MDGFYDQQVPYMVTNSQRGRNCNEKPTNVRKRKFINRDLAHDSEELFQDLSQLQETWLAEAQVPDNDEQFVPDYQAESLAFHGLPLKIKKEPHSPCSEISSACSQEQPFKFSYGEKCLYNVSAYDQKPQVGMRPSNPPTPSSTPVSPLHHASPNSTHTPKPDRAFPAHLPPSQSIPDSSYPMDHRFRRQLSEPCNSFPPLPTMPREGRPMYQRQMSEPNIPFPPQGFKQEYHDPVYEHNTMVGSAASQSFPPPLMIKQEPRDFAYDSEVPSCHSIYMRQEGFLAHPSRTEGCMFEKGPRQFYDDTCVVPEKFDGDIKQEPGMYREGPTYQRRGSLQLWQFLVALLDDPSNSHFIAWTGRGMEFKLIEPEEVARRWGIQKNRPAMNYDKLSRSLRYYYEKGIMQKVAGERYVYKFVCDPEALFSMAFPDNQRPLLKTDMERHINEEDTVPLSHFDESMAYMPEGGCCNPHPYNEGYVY
Chain of ETV6 (P41212 whole entry): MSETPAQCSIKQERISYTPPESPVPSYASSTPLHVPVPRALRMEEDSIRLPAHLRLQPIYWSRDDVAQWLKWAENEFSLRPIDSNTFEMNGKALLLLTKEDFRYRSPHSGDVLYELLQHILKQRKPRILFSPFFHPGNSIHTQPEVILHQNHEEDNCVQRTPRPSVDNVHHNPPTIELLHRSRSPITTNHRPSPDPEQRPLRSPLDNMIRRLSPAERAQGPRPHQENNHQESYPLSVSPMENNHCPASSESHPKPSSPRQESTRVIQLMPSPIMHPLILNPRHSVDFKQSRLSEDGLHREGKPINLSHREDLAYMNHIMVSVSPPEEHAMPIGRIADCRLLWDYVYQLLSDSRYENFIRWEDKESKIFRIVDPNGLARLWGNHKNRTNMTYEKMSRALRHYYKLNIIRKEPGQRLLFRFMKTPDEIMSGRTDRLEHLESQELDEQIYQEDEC

Row | Sequence | binding signal [1] | binding signal [2] | binding signal [3] | binding signal [4] | binding signal [5] | binding signal [6] | binding signal [7] | binding signal [8] | binding signal [9] | binding signal [10] | binding signal [11] | binding signal [12] | binding signal [13] | binding signal [14] | binding signal [15]
1 | TTGCGT | 1.1 fold enrichment (6-mer frequency, TF over GST control) | 1.1 fold enrichment (6-mer frequency, TF over GST control) | 1.08 fold enrichment (6-mer frequency, TF over GST control) | 1.12 fold enrichment (6-mer frequency, TF over GST control) | 1.33 fold enrichment (6-mer frequency, TF over GST control) | 1.16 fold enrichment (6-mer frequency, TF over GST control) | 1.12 fold enrichment (6-mer frequency, TF over GST control) | 1.21 fold enrichment (6-mer frequency, TF over GST control) | 1.03 fold enrichment (6-mer frequency, TF over GST control) | 1.08 fold enrichment (6-mer frequency, TF over GST control) | 1.03 fold enrichment (6-mer frequency, TF over GST control) | 1.03 fold enrichment (6-mer frequency, TF over GST control) | 1.03 fold enrichment (6-mer frequency, TF over GST control) | 1.13 fold enrichment (6-mer frequency, TF over GST control) | –
2 | GGTTCA | 1.03 fold enrichment (6-mer frequency, TF over GST control) | 1.14 fold enrichment (6-mer frequency, TF over GST control) | 1.08 fold enrichment (6-mer frequency, TF over GST control) | 1.14 fold enrichment (6-mer frequency, TF over GST control) | 1.14 fold enrichment (6-mer frequency, TF over GST control) | 1.07 fold enrichment (6-mer frequency, TF over GST control) | 1.07 fold enrichment (6-mer frequency, TF over GST control) | 1.01 fold enrichment (6-mer frequency, TF over GST control) | – | 1.11 fold enrichment (6-mer frequency, TF over GST control) | 1.13 fold enrichment (6-mer frequency, TF over GST control) | 1.02 fold enrichment (6-mer frequency, TF over GST control) | 1.09 fold enrichment (6-mer frequency, TF over GST control) | 1.09 fold enrichment (6-mer frequency, TF over GST control) | 1.1 fold enrichment (6-mer frequency, TF over GST control)
3 | TGACTG | 1.03 fold enrichment (6-mer frequency, TF over GST control) | 1.03 fold enrichment (6-mer frequency, TF over GST control) | 1.09 fold enrichment (6-mer frequency, TF over GST control) | 1.16 fold enrichment (6-mer frequency, TF over GST control) | 1.09 fold enrichment (6-mer frequency, TF over GST control) | 1.04 fold enrichment (6-mer frequency, TF over GST control) | 1.03 fold enrichment (6-mer frequency, TF over GST control) | 1.15 fold enrichment (6-mer frequency, TF over GST control) | 1.16 fold enrichment (6-mer frequency, TF over GST control) | 1.17 fold enrichment (6-mer frequency, TF over GST control) | 1.05 fold enrichment (6-mer frequency, TF over GST control) | – | – | 1.06 fold enrichment (6-mer frequency, TF over GST control) | 1.05 fold enrichment (6-mer frequency, TF over GST control)
